Measurements as given in PubChem BioAssay (EPA / NIEHS).
The source made the active and inactive calls. Rule for the calls: active = hit-call score of the fitted dose curve at least 0.9, where 1 is the maximum; inactive = score below 0.9.

Key:
[1] = read-out: catalase (CAT), CAT (gene 847); experiment: LTEA_HepaRG_CAT: Life Technologies and Expression Analysis (LTEA) Assay for catalase (CAT) using HepaRG (AID 2283452); conditions: mRNA level, 48 h; actives raise or lower the signal
Outline: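 HepaRG cells in serum-free induction medium, 0.5% DMSO vehicle, exposed 48 h in duplicate over 8 half-log concentrations from 100 uM. CAT mRNA measured by qRT-PCR, normalized to ACTB, GAPDH, POLR2A; bidirectional fit versus DMSO.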

[2] = read-out: flavin-containing dimethylaniline monooxygenases 3 (FMO3), FMO3 (gene 2328); experiment: LTEA_HepaRG_FMO3: Life Technologies and Expression Analysis (LTEA) Assay for flavin-containing dimethylaniline monooxygenases 3 (FMO3) using HepaRG (AID 2283453); conditions: mRNA level, 48 h; actives raise or lower the signal;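 for AC50: differentiated human HepaRG liver cells in serum-free induction medium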
Outline: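 FMO3 transcript quantified by TaqMan qRT-PCR against three housekeeping genes after 48 h chemical exposure of HepaRG cells. Eight-point half-log series, top 100 uM, 0.5% DMSO vehicle; phenobarbital 1mM induction control; up- or down-regulation fitted.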

[3] = read-out: Cytochrome P450 (CYP1A1), CYP1A1 (gene 1543); experiment: LTEA_HepaRG_CYP1A1: Life Technologies and Expression Analysis (LTEA) Assay for Cytochrome P450 (CYP1A1) using HepaRG (AID 2283454); conditions: mRNA level, 48 h; actives raise or lower the signal
Outline: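 Differentiated HepaRG cells in serum-free induction medium were exposed in duplicate for 48 h to eight half-log concentrations up to 100 uM in 0.5% DMSO. CYP1A1 mRNA was quantified by TaqMan qRT-PCR, normalized to ACTB, GAPDH and POLR2A.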

[4] = read-out: CFLAR gene, CFLAR (gene 8837); experiment: LTEA_HepaRG_CFLAR: Life Technologies and Expression Analysis (LTEA) Assay for CFLAR gene using HepaRG (AID 2283455); conditions: mRNA level, 48 h; actives raise or lower the signal
Outline: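 qRT-PCR read-out (Fluidigm/TaqMan) of CFLAR mRNA, normalized to three housekeeping genes, in differentiated human HepaRG cells after 48 h chemical exposure; 8-point half-log series from 100 uM in 0.5% DMSO; bidirectional curve fitting versus DMSO.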

[5] = read-out: Forkhead box O1 (FOXO1), FOXO1 (gene 2308); experiment: LTEA_HepaRG_FOXO1: Life Technologies and Expression Analysis (LTEA) Assay for Forkhead box O1 (FOXO1) using HepaRG (AID 2283456); conditions: mRNA level, 48 h; actives raise or lower the signal
Outline: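 HepaRG, 48 h exposure, 8-pt half-log series from 100 uM in 0.5% DMSO, duplicates; Fluidigm qRT-PCR mRNA, housekeeping-normalised; bidirectional fit vs DMSO baseline.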

[6] = CEETOX_H295R_TESTO: CeeTox H295R High-throughput Steroidogenesis Assay for Testosterone (TESTO) (AID 2283457); conditions: actives raise or lower the signal;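 for AC50: cells exposed to chemicals for 48 h before medium collection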
Outline: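 H295R human adrenal cells in DMEM/F12 with ITS+ and Nu-Serum, exposed to chemicals for 48 h. Testosterone in medium measured by MTBE extraction, reverse-phase HPLC-MS/MS; bidirectional fit versus DMSO baseline. MTT viability checked in same wells.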

[7] = read-out: growth arrest and DNA damage 45 (GADD45A), GADD45A (gene 1647); experiment: LTEA_HepaRG_GADD45A: Life Technologies and Expression Analysis (LTEA) Assay for growth arrest and DNA damage 45 (GADD45A) using HepaRG (AID 2283458); conditions: mRNA level, 48 h; actives raise or lower the signal
Outline: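 GADD45A expression was measured by TaqMan qRT-PCR against three housekeeping genes (ACTB, GAPDH, POLR2A) after 48 h treatment of HepaRG cells. Eight-point half-log series up to 100 uM in 0.5% DMSO, run in duplicate.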

[8] = read-out: Forkhead box O3 (FOXO3), FOXO3 (gene 2309); experiment: LTEA_HepaRG_FOXO3: Life Technologies and Expression Analysis (LTEA) Assay for Forkhead box O3 (FOXO3) using HepaRG (AID 2283459); conditions: mRNA level, 48 h; actives raise or lower the signal
Outline: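 qRT-PCR readout of FOXO3 transcript, normalized to three housekeeping genes (ACTB, GAPDH, POLR2A); gain or loss fitted against 0.5% DMSO vehicle. HepaRG cells, 48 h chemical exposure, 8-point half-log series, top 100 uM.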

[9] = read-out: growth arrest and DNA damage 45 (GADD45B), GADD45B (gene 4616); experiment: LTEA_HepaRG_GADD45B: Life Technologies and Expression Analysis (LTEA) Assay for growth arrest and DNA damage 45 (GADD45B) using HepaRG (AID 2283461); conditions: mRNA level, 48 h; actives raise or lower the signal
Outline: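 Differentiated HepaRG cells, plated 48 h then switched to serum-free induction medium, were exposed 48 h in duplicate to eight half-log concentrations from 100 uM in 0.5% DMSO; mRNA quantified by qRT-PCR, normalized to ACTB/GAPDH/POLR2A, bidirectional fit versus DMSO.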

[10] = read-out: ABC Transporter (ABCB1), ABCB1 (gene 5243); experiment: LTEA_HepaRG_ABCB1: Life Technologies and Expression Analysis (LTEA) Assay for ABC Transporter (ABCB1) using HepaRG (AID 2283460); conditions: mRNA level, 48 h; actives raise or lower the signal
Outline: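 HepaRG, 48 h exposure, 8-pt half-log series from 100 uM, 0.5% DMSO vehicle, duplicates. Readout: ABCB1 transcript by Fluidigm TaqMan qRT-PCR, housekeeping-normalized; bidirectional curve fit vs DMSO baseline.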

Measured: AC50

O=C(Nc1ccc(Cl)cc1)Nc1ccc(Cl)c(Cl)c1
inactive: [4] | [6]
active: [1] 16.6 µM | [2] 22.9 µM | [3] 27.7 µM | [5] 18.6 µM | [7] 21.7 µM | [8] 11.8 µM | [9] 22.9 µM

O=C(O)c1ccccc1C(=O)OCc1ccccc1
active: [3] 21.4 µM
not listed: [6]
inactive: all other assays above

COc1cccc([C@H](O)C2CCN(CCc3ccc(F)cc3)CC2)c1OC
active: [3] 54.5 µM
not listed: [6]
inactive: all other assays above

CCN(Cc1cccc(S(=O)(=O)O)c1)c1ccc(C(=C2C=CC(=[N+](CC)Cc3cccc(S(=O)(=O)O)c3)C=C2)c2ccccc2S(=O)(=O)[O-])cc1
active: [3] 32.2 µM
not listed: [6]
inactive: all other assays above

Cc1ccc(C(C)C)cc1
active: [3] 74.9 µM
not listed: [6]
inactive: all other assays above

CCCCOC(=O)CC(CC(=O)OCCCC)(OC(C)=O)C(=O)OCCCC
not listed: [6]
inactive: all other assays above

Cc1cccc2ccccc12
not listed: [6]
inactive: all other assays above

CC(C)(C)c1cc(/C=C2\SC(N)=NC2=O)cc(C(C)(C)C)c1O
active: [1] 16.5 µM | [2] 23.9 µM | [4] 27.5 µM | [9] 35.5 µM
not listed: [6]
inactive: all other assays above

CCCCOC(=O)c1ccc(O)cc1
not listed: [10]
inactive: all other assays above

CN(C[C@@H](CC[N+]12CCC(C3CCCCC3)(CC1)CC2)c1ccc(Cl)c(Cl)c1)C(=O)c1cc(C(F)(F)F)cc(C(F)(F)F)c1
active: [1] 17.5 µM | [2] 50 µM | [3] 14.9 µM | [4] 50 µM | [5] 35.9 µM | [7] 0.171 µM | [8] 30.6 µM | [10] 74.2 µM
inactive: [9]

CCCCCCCCCCCC[N+](C)(C)C
inactive: [4] | [5] | [8] | [10]
active: [1] 75.4 µM | [2] 79.3 µM | [3] 67.8 µM | [7] 74.9 µM | [9] 84.1 µM

NC(=O)c1nc(-c2cccc(-c3cc(F)ccc3OCC(F)(F)C(F)(F)F)c2)n[nH]1
active: [1] 50 µM | [3] 20.1 µM | [8] 50 µM | [9] 77.2 µM
inactive: all other assays above

Cc1occc1C(=O)Nc1ccc(C(=O)N2CCC(F)(F)/C(=C\C(=O)N3CCC(N4CCCCC4)CC3)c3ccccc32)cc1
active: [1] 31.2 µM | [2] 44 µM | [3] 16.8 µM | [4] 31.2 µM
not listed: [6]
inactive: all other assays above

CCCCCCCCCCCO
not listed: [6]
inactive: all other assays above

CC[C@@H]1C[C@H](N(Cc2cc(C(F)(F)F)cc(C(F)(F)F)c2)C(C)=O)c2cc(C(F)(F)F)ccc2N1C(=O)OC(C)C
active: [3] 16.7 µM | [10] 0.429 µM
not listed: [6]
inactive: all other assays above

O=c1c(-c2ccc(O)cc2)coc2cc(O)cc(O)c12
active: [6] 12.3 µM
inactive: all other assays above

O=c1ccc2ccccc2o1
not listed: [6]
inactive: all other assays above

Cc1ccc2oc(CN(Cc3ccccc3)C(=O)Nc3c(F)cc(F)cc3F)c(-c3ccc(Cl)cc3)c2c1
active: [1] 8.81 µM | [2] 59.5 µM | [3] 22 µM | [7] 8.78 µM | [10] 19.7 µM
inactive: [4] | [5] | [8] | [9]

CCN(Cc1cccnc1)C(=O)c1cccc(Cl)c1[C@]1(C)C(=O)N(Cc2ccc(OC)cc2OC)c2ccc(Cl)cc21
active: [1] 18.4 µM | [2] 16.6 µM | [7] 18.1 µM | [8] 8.39 µM
not listed: [6]
inactive: all other assays above

O=C1O[C@H]([C@@H](O)CO)C(O)=C1O
active: [3] 61.8 µM
not listed: [6]
inactive: all other assays above

Clc1ccccc1C(c1ccccc1)(c1ccccc1)n1ccnc1
active: [1] 21 µM | [2] 96.5 µM | [3] 9.17 µM | [10] 15.8 µM
not listed: [6]
inactive: all other assays above

C[C@]12CC[C@@H]3c4ccc(O)cc4CC[C@H]3[C@@H]1CC[C@H]2O
active: [3] 18.5 µM
not listed: [6]
inactive: all other assays above

CCCCCCCCCCCCO
not listed: [6]
inactive: all other assays above

Cc1oc2c(NC(=O)c3c(Cl)cccc3Cl)cccc2c1C(C)(C)O
active: [1] 29.3 µM | [2] 37.2 µM | [3] 8.74 µM | [10] 80.5 µM | [9] 75.6 µM
inactive: [4] | [5] | [7] | [8]

CCCCCCCCOc1ccc(C(=O)c2ccccc2)c(O)c1
active: [3] 50 µM
not listed: [6]
inactive: all other assays above

O=C1c2ccccc2C(=O)N1CCc1noc(-c2ccc(CN3CCCCCC3)s2)n1
active: [3] 8.04 µM
not listed: [6]
inactive: all other assays above

CCCCCCCCN(C)CCCCCCCC
not listed: [10]
inactive: all other assays above

Oc1ccccc1
not listed: [6]
inactive: all other assays above

COc1cc(C(=O)NC2CCN(C)CC2)ccc1Nc1ncc2c(n1)N(C1CCCC1)CC(F)(F)C(=O)N2C
active: [1] 15.3 µM | [2] 12.6 µM | [3] 2.11 µM | [4] 14.4 µM | [5] 11.5 µM | [7] 4.65 µM | [10] 6.41 µM | [9] 25.4 µM
inactive: [8]

CN1C(=O)N(c2ccccc2Br)Cc2cnc(Nc3ccc4c(c3)OCC(CO)O4)nc21 (centres undefined)
inactive: [4] | [8]
active: [1] 67.2 µM | [2] 44.8 µM | [3] 12.1 µM | [5] 39.2 µM | [7] 0.0221 µM | [10] 89.9 µM | [9] 81.6 µM

O=C(O)Cn1c(=O)n(Cc2ccc(Br)cc2F)c(=O)c2ccc(Cl)cc21
active: [3] 87.8 µM | [10] 9.92 µM
inactive: all other assays above

COCC(C)OCC(C)OCC(C)O (centres undefined)
not listed: [6]
inactive: all other assays above

CN1C(=O)CC[C@H]1c1cccnc1
active: [3] 76.9 µM
not listed: [6]
inactive: all other assays above

Oc1ccc2ccccc2c1
active: [3] 66.8 µM | [6] 82.4 µM
inactive: all other assays above

CCO[Si](CCCNC(N)=O)(OCC)OCC
active: [3] 50 µM
not listed: [6]
inactive: all other assays above
